From PubChem BioAssay
T cruzi growth: T. cruzi proliferation inhibition | T. cruzi beta-gal in NIH3T3, GalScreen luminescence, 90 h | inhibition, % at 8.34 µM | actives 5.9% (n = 77,000) | AID 624255;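 active means mean inhibition above about 93%, with at least 55% of replicates each passing it, limit read from the data, passing the limit was not always enough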
C diff growth: blocks growth of Clostridium difficile | Clostridium difficile clinical isolate growth, OD600, 24 h; stronger effect = lower value | growth activity, negative = inhibition, % at 16 µg/mL (by protocol) | actives 0.25% (n = 86,000) | AID 1259249;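 active means mean growth activity at or below -80% and every replicate also at or below -80%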
Pf Dd2 growth: inhibitors of Plasmodium falciparum Dd2 growth; actives 2.3% (n = 94,000); activity change, % at 10 µM; P. falciparum Dd2 growth, SYBR Green, 72 h; stronger effect = lower value; AID 1159554; in the data active means activity change below about -80%
Of the large screens only hits and unclear results are named; the others gave an inactive call. A selection: hits, their analogues and other compounds. The true share with any hit is near 6.8%.

CC(C)(O)C#Cc1ccc([C@@H]2[C@H]3CN(Cc4ccccc4F)CCCCN3[C@H]2CO)cc1	none
Cc1noc(C)c1S(=O)(=O)N(C)C[C@H]1OCCCC[C@@H](C)Oc2ccc(NC(=O)Nc3ccc4c(c3)OCO4)cc2C(=O)N([C@@H](C)CO)C[C@@H]1C	Pf Dd2 growth -86
CCCc1cn(CC[C@H]2CC[C@H](NS(=O)(=O)c3ccc(-c4ccccc4)cc3)[C@@H](CO)O2)nn1	Pf Dd2 growth -89
C[C@@H]1CN([C@@H](C)CO)C(=O)Cc2cc(NC(=O)Nc3cccc4ccccc34)ccc2O[C@@H]1CN(C)CC1CC1	Pf Dd2 growth -85.2
C[C@H]1CN([C@@H](C)CO)C(=O)Cc2cc(NC(=O)CCN3CCOCC3)ccc2O[C@@H]1CN(C)Cc1ccccc1	none
COc1ccc2c3c([nH]c2c1)[C@H](CO)N(Cc1ccncc1)CC31CCN(Cc2ccc(-c3ccccn3)cc2)CC1	Pf Dd2 growth -89.0 (no result: T cruzi growth)
O=C(Nc1cc(F)ccc1F)N1CCCCN2[C@H](CO)[C@H](c3ccc(-c4ccncc4)cc3)[C@@H]2C1	none
CCC(=O)N1CCC2(CC1)CN(Cc1cc(F)ccc1F)[C@H](CO)c1[nH]c3cc(OC)ccc3c12	Pf Dd2 growth -87.4 (no result: T cruzi growth)
CC(C)NC(=O)N(C)C[C@H]1Oc2cc(C#Cc3cccc(F)c3)ccc2S(=O)(=O)N([C@H](C)CO)C[C@@H]1C	none
C[C@H]1CN([C@@H](C)CO)C(=O)Cc2cc(NC(=O)CCCN(C)C)ccc2O[C@@H]1CN(C)S(=O)(=O)c1cn(C)cn1	none
C[C@H]1CN([C@@H](C)CO)C(=O)Cc2cc(NC(=O)c3ccncc3)ccc2O[C@@H]1CN(C)Cc1ccc(C(=O)Nc2ccccc2N)cc1	Pf Dd2 growth -85.9 (no result: T cruzi growth)
COc1ccc(CN(C)C[C@H]2Oc3c(NC(=O)C4CC4)cccc3C(=O)N([C@H](C)CO)C[C@@H]2C)cc1	none
COc1cccc(NC(=O)N2[C@H](CO)[C@H](c3ccccc3)[C@H]2CNCC(C)C)c1	Pf Dd2 growth -82.2
COc1ccc(S(=O)(=O)N(C)C[C@H]2OCCCC[C@H](C)Oc3ccc(NC(=O)c4ccccc4)cc3C(=O)N([C@H](C)CO)C[C@@H]2C)cc1	none
C[C@H]1CN([C@@H](C)CO)S(=O)(=O)c2ccc(C#CCC3CCCC3)cc2O[C@@H]1CN(C)C	none
C[C@@H]1CN([C@H](C)CO)C(=O)c2cccc(NC(=O)Nc3cccc4ccccc34)c2O[C@@H]1CN(C)S(=O)(=O)c1ccccc1	Pf Dd2 growth -81.5
C[C@@H]1CCCCO[C@@H](CN(C)S(=O)(=O)c2ccc(Cl)cc2)[C@@H](C)CN([C@@H](C)CO)C(=O)c2cc(NS(=O)(=O)c3cn(C)cn3)ccc2O1	none
C[C@@H]1CN([C@@H](C)CO)C(=O)c2cc(NC(=O)CCC(F)(F)F)ccc2O[C@@H](C)CCCCO[C@H]1CN(C)C(=O)Nc1cccc2ccccc12	Pf Dd2 growth -85
COc1cccc(-c2ccc3c(c2)O[C@@H](CN(C)Cc2cccnc2)[C@@H](C)CN([C@H](C)CO)S3(=O)=O)c1	none
CCC(=O)N1CC2(C1)CN(Cc1cc(F)ccc1F)[C@H](CO)c1[nH]c3cc(OC)ccc3c12	Pf Dd2 growth -90.0 (no result: T cruzi growth)
Cc1noc(C)c1S(=O)(=O)Nc1ccc2c(c1)C(=O)N([C@@H](C)CO)C[C@@H](C)[C@@H](CN(C)S(=O)(=O)c1ccc(Cl)cc1)OCCCC[C@@H](C)O2	none
C[C@@H]1CN([C@H](C)CO)C(=O)c2cc(NS(=O)(=O)c3cn(C)cn3)ccc2O[C@@H]1CN(C)S(=O)(=O)c1ccccc1	none
COc1ccc(-c2ccc([C@@H]3[C@@H](CO)N4CCCCN(C(=O)c5ccc(F)cc5)C[C@@H]34)cc2)cc1	none
C[C@@H]1CN([C@H](C)CO)C(=O)c2cccc(NC(=O)CCCCCC(=O)Nc3ccccc3N)c2O[C@@H]1CN(C)S(=O)(=O)c1ccccc1	Pf Dd2 growth -89.0 (no result: T cruzi growth)
C[C@H]1CN([C@@H](C)CO)C(=O)c2cccc(NC(=O)C3CCOCC3)c2O[C@H]1CN(C)Cc1ccc(-c2ccccc2)cc1	none
C[C@H](CO)N1C[C@H](C)[C@H](CN(C)C(=O)Nc2ccccc2)OCc2ccccc2-c2c(n(C)c3ccccc23)C1=O	none (no result: C diff growth)
C[C@@H]1CN([C@@H](C)CO)S(=O)(=O)c2ccc(C#CC3CCCCC3)cc2O[C@H]1CN(C)Cc1cccnc1	none (no result: C diff growth)
C[C@@H]1CN([C@H](C)CO)C(=O)c2cc(NS(=O)(=O)c3ccc(Cl)cc3)ccc2O[C@@H](C)CCCCO[C@@H]1CN(C)C	none
C[C@@H]1CN([C@H](C)CO)C(=O)c2cc(NC(=O)C3CCCCC3)ccc2O[C@@H](C)CCCCO[C@@H]1CN(C)C(=O)C1CCCCC1	none
O=C(C[C@@H]1C[C@@H]2c3cc(NC(=O)C4CCOCC4)ccc3O[C@@H]2[C@@H](CO)O1)NCc1ccccc1	none
COc1ccc(-c2ccc3c(c2)O[C@H](CN(C)Cc2cccnc2)[C@@H](C)CN([C@@H](C)CO)S3(=O)=O)cc1	none (no result: T cruzi growth)
C[C@H]1CN([C@@H](C)CO)S(=O)(=O)c2ccc(-c3cccnc3)cc2O[C@@H]1CN(C)Cc1cccnc1	none
C[C@H]1CN([C@@H](C)CO)S(=O)(=O)c2ccc(C#Cc3ccccc3F)cc2O[C@H]1CN(C)C(=O)c1ccc2c(c1)OCO2	Pf Dd2 growth -88 (no result: T cruzi growth)
CC(C)C#Cc1ccc([C@@H]2[C@@H](C#N)N(C(=O)CN(C)C)[C@@H]2CO)cc1	none
C[C@@H]1CN([C@@H](C)CO)C(=O)c2cccc(NC(=O)Nc3cccc4ccccc34)c2O[C@H]1CN(C)C(=O)NC1CCCCC1	Pf Dd2 growth -89 (no result: C diff growth)
CN1c2ccc(-c3ccccc3F)cc2[C@H]2[C@H](CCN2C(=O)NC2CCCCC2)[C@H]1CO	none (no result: T cruzi growth)
CC(C)C#Cc1ccc2c(c1)O[C@@H](CN(C)C(=O)Nc1ccccc1)[C@@H](C)CN([C@H](C)CO)S2(=O)=O	none (no result: T cruzi growth)
C[C@@H]1CCCCO[C@H](CN(C)C(=O)c2ccncc2)[C@H](C)CN([C@H](C)CO)C(=O)c2cc(NS(=O)(=O)c3ccc(Cl)cc3)ccc2O1	none (no result: C diff growth)
C[C@@H]1CCCCO[C@@H](CN(C)S(=O)(=O)c2ccc(Cl)cc2)[C@H](C)CN([C@H](C)CO)C(=O)c2cc(NS(=O)(=O)c3ccc(F)cc3)ccc2O1	none
COc1ccccc1NC(=O)N[C@@H]1C=C[C@@H](CC(=O)N[C@@H](C)c2ccccc2)O[C@@H]1CO	none (no result: C diff growth)
C[C@@H]1CN([C@@H](C)CO)C(=O)c2cccc(NC(=O)CCCCCC(=O)Nc3ccccc3N)c2O[C@@H]1CN(C)C(=O)NC1CCCCC1	Pf Dd2 growth -86 (no result: T cruzi growth)
CC(C)CC#Cc1ccc2c(c1)O[C@H](CN(C)C(=O)C1CC1)[C@@H](C)CN([C@H](C)CO)S2(=O)=O	none (no result: C diff growth)
